From PubChem BioAssay
Cardio protect: cardioprotection against H2O2-induced cell death, primary screen, uHTS, H9c2 cells, ATPLite luminescence | protection from H2O2 cell death, % at 20 µM | H9c2 cardiomyocytes, H2O2 injury protection, 2 h | AID 588492, 2011 | 0.63% of 360,000 active;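 active = compounds giving at least 50% protection of heart cells from peroxide-induced death in the single-dose screen, raw or plate-pattern-corrected value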;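 also: 0% = DMSO wells with peroxide and 100% = DMSO wells without peroxide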
HDAC3 inh: HDAC3 deacetylase inhibitors, primary screen, biochemical, fluorescence, cell-free homogeneous | recombinant HDAC3, fluorogenic peptide/trypsin coupled | 0.15% of 320,000 active | inhibition, % at 8.3 µM | Histone deacetylase 3 (Homo sapiens), O15379; in the data active = inhibition above about 26%, passing the limit was not always enough
GRK2 aptamer HTS: compounds blocking aptamer binding on GRK2 – biochemical, human GRK2, bead flow cytometry, HTS, primary screen; FAM-aptamer displacement from GRK2; inhibition of aptamer binding, % at 10 µM; 0.59% of 330,000 active; AID 488847, 2010;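 active = inhibition of aptamer binding above 40%, roughly 3 SD of noise, on plates passing a quality check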;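 also: median bead fluorescence of bound FAM aptamer so fluorescent compounds give negative values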
Neddylation inh: inhibitors of cullin neddylation, primary screen, biochemical, TR-FRET, uHTS, NAE and Ubc12 | NEDD8-conjugating enzyme Ubc12 (Homo sapiens) + NEDD8-activating enzyme E1 regulatory … | inhibition, % at 25 µM | 0.58% of 360,000 active; in the data active = inhibition above about 36%
Target sequence (P61081 whole entry, looked up): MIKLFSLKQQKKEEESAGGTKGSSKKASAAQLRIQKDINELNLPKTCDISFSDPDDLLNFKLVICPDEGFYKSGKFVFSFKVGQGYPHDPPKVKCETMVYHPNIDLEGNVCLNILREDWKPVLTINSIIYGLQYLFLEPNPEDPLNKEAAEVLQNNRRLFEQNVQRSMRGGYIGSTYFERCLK
Target sequence (Q13564 whole entry, looked up): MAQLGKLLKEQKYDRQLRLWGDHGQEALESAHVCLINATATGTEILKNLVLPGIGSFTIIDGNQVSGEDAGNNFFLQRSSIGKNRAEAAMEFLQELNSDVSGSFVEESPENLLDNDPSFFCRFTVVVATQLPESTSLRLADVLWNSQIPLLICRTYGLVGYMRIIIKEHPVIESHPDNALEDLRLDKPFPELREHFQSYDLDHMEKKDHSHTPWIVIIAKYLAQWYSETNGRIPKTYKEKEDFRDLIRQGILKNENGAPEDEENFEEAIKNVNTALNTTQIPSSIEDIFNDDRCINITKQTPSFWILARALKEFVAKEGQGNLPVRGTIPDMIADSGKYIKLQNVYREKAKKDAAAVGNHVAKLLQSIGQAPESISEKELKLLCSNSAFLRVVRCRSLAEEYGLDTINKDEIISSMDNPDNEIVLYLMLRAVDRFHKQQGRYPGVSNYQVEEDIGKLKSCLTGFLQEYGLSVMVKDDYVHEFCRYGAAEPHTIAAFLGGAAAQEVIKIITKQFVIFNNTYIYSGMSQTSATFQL
Neddyl conf: blockade of NEDD8 conjugation to cullin – biochemical, TR-FRET, single concentration, confirmation. 13% of 1,800 active. calls only at 25 µM. AID 652217, 2013. shares compounds with Neddylation inh. TR-FRET cullin neddylation biochemical assay; in the data active = inhibition above about 40%;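 also: neddylation substrate is the cullin 1 ring ligase complex with SKP2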
Active calls of the source: *; i = inactive; . = no result shown; + = active, no number. Compounds with a hit are over-represented: about 1.8% of the library has one in this group of screens.

SMILES | Cardio protect | HDAC3 inh | GRK2 aptamer HTS | Neddylation inh | Neddyl conf
COc1ccc(C(CNS(=O)(=O)c2ccc(NC(C)=O)c(OC)c2)N2CCCCC2)cc1 (stereo unspecified) | 3 | -8 | 0 | -16 | .
COc1ccc(S(=O)(=O)Nc2nc3ccccc3nc2Nc2cccc(C(=O)O)c2)cc1 | -4 | -22 | 0 | 42* | i
CC1(C(=O)N2CCCCC2)CCN1C(=O)C1(c2ccccc2)CC1 (stereo unspecified) | 7 | . | . | -3 | .
Cc1cc(CNC(=O)c2cccc(OC3CCN(S(=O)(=O)N(C)C)CC3)c2)on1 | -2 | 8 | 0 | 9 | .
C[C@@H]1CN([C@@H](C)CO)C(=O)CCCn2nncc2CO[C@@H]1CN(C)S(=O)(=O)c1ccc2ccccc2c1 | 4 | . | . | -9 | .
Nc1nc2c(c(=O)[nH]1)CN(Cc1ccccc1)CC2 | 2 | 4 | 4 | 40* | i
O=[N+]([O-])c1ccc(S(=O)(=O)c2cccc(C(F)(F)F)c2)nc1 | -18 | -6 | 0 | -9 | .
COc1cc(C(=O)N/N=C/c2cn(Cc3ccccc3)c3ccccc23)ccc1O | -6 | 9 | 5 | 38 | .
Cc1ccc(C)c(S(=O)(=O)C(C#N)c2nc3ccccc3nc2N2CC(C)OC(C)C2)c1 (stereo unspecified) | -14 | 6 | 0 | 43* | i
COc1cc(/C=N/Nc2nc(Nc3ccc(C)cc3)nc(-n3nc(C)cc3C)n2)cc(OC)c1OC | 57* | 0 | 5 | 23 | .
COc1ccc(C[C@H]2c3cc(O)c(OC)cc3CC[N+]2(C)[O-])cc1O (stereo partly specified) | 21 | -2 | 1 | 46* | +
Cc1ccc(NC(=O)/C(=C\c2ccc([N+](=O)[O-])cc2)NC(=O)c2ccccc2)cc1 | -3 | 5 | 0 | -10 | .
Cc1ccc(NC2CCCCC2NS(=O)(=O)c2ccccc2)c(C)c1 (stereo unspecified) | -11 | 15 | 0 | 12 | .
COCCNc1c2c(c(C#N)c3nc4ccccc4n13)CCCC2 | -6 | 4 | 0 | 53* | +
CSc1ccccc1NC(=O)c1ccc([N+](=O)[O-])cc1 | 3 | -5 | 1 | -28 | .
Cc1ccc2oc(-c3ccco3)cc(=O)c2c1 | -19 | -19 | 4 | 45* | +
Cc1cc(=O)[nH]c(SCC(=O)Nc2ccc(Cl)cn2)n1 | 6 | -1 | 10 | 0 | .
CCOC(=O)C1=C(C(=O)OCC)c2ccc(OC)c(OC)c2C1 | 0 | . | . | 41* | i
CCOC(=O)c1ccc(-c2ccc(/C=N/NC(=O)CN(c3ccccc3Cl)S(C)(=O)=O)o2)cc1 | -6 | -2 | 2 | 51* | i
COc1cccc2c(=O)cc(C)n(CC(=O)Nc3cccc(C)c3)c12 | -22 | -1 | 0 | 44* | i
O=C(NCc1ccccc1)N(Cc1cc2cc3c(cc2[nH]c1=O)OCO3)CC1CCCO1 (stereo unspecified) | 15 | -1 | 1 | 41* | i
CN1CCOc2c1cnn(CCO)c2=O | 4 | . | . | 40* | i
COc1cccc(NC(=O)CN(C)C(=O)CC2CCCC2)c1 | 0 | . | . | 8 | .
CC(C)C[C@H](NC(=O)c1nc[nH]c1C(=O)NCc1ccccc1)C(=O)OC(C)(C)C | 2 | 40* | 0 | -21 | .
CC(C)CN1C(=O)c2ccc(NC(=O)C3CC3)cc2C1=O | -4 | -1 | 0 | 41* | i
SMILES | Cardio protect | HDAC3 inh | GRK2 aptamer HTS | Neddylation inh | Neddyl conf
COc1ccc(/C(C)=N/NC(=O)c2ccc(CSc3cccc4cccnc34)cc2)cc1OC | 6 | 5 | 1 | 46* | i
Cc1cccn2c(=O)c(C=NCc3ccccc3)c(NCCO)nc12 | 14 | -8 | 2 | 45* | +
O=c1c(-c2ccccc2)nc2ccccc2n1C(CCc1ccccc1)c1nc2ccccc2[nH]1 (stereo unspecified) | . | . | . | 19 | .
O=C(NCCCN1CCCC1=O)Nc1ccc(Br)cc1Cl | 9 | -3 | 3 | -4 | .
Cc1ccccc1C(C(=O)NCc1ccccc1)N(Cc1ccco1)C(=O)c1ccccn1 (stereo unspecified) | 51* | 1 | 2 | 0 | .
C/C(=N\NC(=O)c1ccc(CSc2cccc3cccnc23)cc1)C1CCCCC1 | -6 | -4 | 1 | 43* | i
C=CCc1cccc(/C=N/NC(=O)c2ccccc2Br)c1O | 51* | 6 | 3 | 10 | .
CCCOC(=O)C1=C(C)N(C)C(=O)NC1c1cc2c(cc1[N+](=O)[O-])OCO2 (stereo unspecified) | 3 | 7 | 4 | 43* | i
OC(c1ccco1)c1nc(-c2cccs2)cs1 (stereo unspecified) | 1 | . | . | 1 | .
COc1cccc(/C=C/C(=O)OCC(=O)c2ccc[nH]2)c1 | -2 | . | . | 40* | i
Cc1cc(C)cc(OCC(=O)N/N=C/c2ccncc2)c1 | 2 | 0 | 55* | -4 | .
CNc1c(NS(=O)(=O)c2ccc(Br)cc2)c(=O)oc2ccccc12 | 2 | 1 | 0 | 8 | .
O=C1NC(=O)c2cc([N+](=O)[O-])cc3cccc1c23 | 55* | -2 | 6 | -81 | .
COc1ccc(-c2c(-c3cc(OC)cc(OC)c3)n(C)c3ccc(-c4cc(F)cc(OC)c4)cc23)cc1 | -7 | -6 | 3 | -27 | .
COc1ccc(-n2ncc3c(N4CCCCC4)ncnc32)cc1 | -14 | -15 | 1 | 38* | .
CN(Cc1ccc(F)cc1)C(=O)c1ccc(NS(=O)(=O)c2ccccc2)cc1 | -2 | 3 | 2 | 2 | .
CO[C@H]1CN(C)C(=O)c2ccc(NC(=O)C3CCC3)cc2OC[C@H](C)N(CC2CCCCC2)C[C@@H]1C | . | . | . | -2 | .
CC(=O)Nc1ccc(C(=O)COC(=O)CCN2C(=O)C3CC=CCC3C2=O)cc1 (stereo unspecified) | 7 | 4 | 0 | 58* | i
COC(=O)c1cccc(CN2C(=O)SC(Nc3ccccc3)C2=O)c1 (stereo unspecified) | -1 | 1 | 0 | 37* | i
Cc1ccc(C(=O)N2CCSCC2)cc1 | 2 | 12 | 0 | 0 | .
COc1cccc(/C=C/C(=O)OCC(=O)Nc2ccccc2Sc2ccccc2)c1 | -5 | 5 | 3 | 44* | i
COc1ccc(NC(=O)c2cc(-c3ccccc3)nc3c2c(C)nn3-c2ccccc2)c(OC)c1 | -6 | -2 | 1 | . | .
CCCOc1ccc(C2C(C(=O)c3ccco3)=C(O)C(=O)N2CCCn2ccnc2)cc1OC (stereo unspecified) | 0 | . | . | -3 | .
CC(C)(C)c1ccc(CC(=O)N2CCC2(C)C(=O)NCc2ccc3c(c2)OCO3)cc1 (stereo unspecified) | -6 | . | . | -8 | .
COCCCNC(=S)N(CCO)Cc1cc2cc3c(cc2[nH]c1=O)OCCO3 | 4 | -6 | 1 | 32 | .
